Source: PubChem BioAssay
The full list was thinned out, with hits kept by preference.
KDM4E inh – qHTS Assay for Inhibitors of Human Jumonji Domain Containing 2E (JMJD2E). JMJD2E catalytic domain, FDH-coupled NADH fluorescence (FDH is formaldehyde dehydrogenase). Potency, µM (series often up to 57.1 µM), without a hit: top-dose activity change, negative = inhibition, most hits filed as inhibitors. hit rate 1.6% among 230,000. AID 2147, 2009; active = well fitted inhibition curve with a large enough effect, not every such curve was filed as active; inconclusive = small, poorly fitted or top-dose-only effect, or another doubt; inactive = no such curve, though single readings can be large or run the other way;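 also: 0% = wells with enzyme and -100% = buffer wells without enzyme; nearly all actives have a fitted effect of over 50% in size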
Target sequence (B2RXH2 1-337 limits assumed): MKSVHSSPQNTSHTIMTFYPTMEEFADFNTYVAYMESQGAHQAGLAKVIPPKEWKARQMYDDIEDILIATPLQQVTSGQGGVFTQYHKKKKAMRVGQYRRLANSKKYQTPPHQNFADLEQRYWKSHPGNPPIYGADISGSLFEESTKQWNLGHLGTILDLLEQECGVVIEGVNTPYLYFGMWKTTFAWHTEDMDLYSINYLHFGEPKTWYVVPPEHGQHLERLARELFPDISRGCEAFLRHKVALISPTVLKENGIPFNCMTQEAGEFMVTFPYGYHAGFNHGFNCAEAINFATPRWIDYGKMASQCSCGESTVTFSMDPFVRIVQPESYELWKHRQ
L3MBTL1 block – qHTS Assay for the Inhibitors of L3MBTL1. Potency, µM (series often up to 57.1 µM), inactives show at the top dose activity, negative = inhibition, hits mostly inhibitors. AlphaScreen L3MBTL1–H3K9me1 peptide binding. AID 485360, 2010. hit rate 0.66% among 230,000; also: nearly all actives have a fitted effect of over 60% in size
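AlphaScreen proximity signal between nickel-chelate acceptor and streptavidin donor beads (final 10 ug/mL) reports binding of 50 nM L3MBTL1 to 75 nM biotin-H3 K9me1 peptide; complex incubated with compounds 30 min at room temperature; cefsulodin titration as control.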
APEX1 inh – qHTS Assay for Inhibitors of the Human Apurinic/apyrimidinic Endonuclease 1 (APE1); DNA repair nuclease/redox regulator APEX1 (Homo sapiens), P27695; recombinant APE1, TAMRA/BHQ-2 abasic DNA cleavage fluorescence; Potency, µM (titrated, usually from 65.8 µM), without a hit: at the top dose activity change, negative = inhibition, hits mostly inhibitors; hit rate 0.35% among 350,000; AID 2517, 2012;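 also: plate controls were vehicle for no effect and reference inhibitor for full effect; nearly all actives have a fitted effect of over 55% in size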
Target sequence (P27695 whole entry, looked up): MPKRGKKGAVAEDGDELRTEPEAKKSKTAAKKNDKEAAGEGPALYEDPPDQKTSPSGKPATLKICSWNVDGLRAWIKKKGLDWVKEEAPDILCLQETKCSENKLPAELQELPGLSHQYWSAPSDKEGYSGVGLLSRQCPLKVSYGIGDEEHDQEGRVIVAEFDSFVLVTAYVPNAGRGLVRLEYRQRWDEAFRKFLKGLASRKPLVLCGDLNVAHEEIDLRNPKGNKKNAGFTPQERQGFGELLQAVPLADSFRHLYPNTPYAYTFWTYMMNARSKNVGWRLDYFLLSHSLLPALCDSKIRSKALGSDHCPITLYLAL
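Compound pre-exposure to 0.75 nM APE1, 15 min at ambient temperature. Reaction initiated with 50 nM TAMRA/BHQ-2 THF substrate, read immediately in kinetic mode, 525 nm excitation, 598 nm emission.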
RECQ1 helicase – qHTS Assay for Inhibitors of RecQ-Like Dna Helicase 1 (RECQ1); ATP-dependent DNA helicase Q1 (Homo sapiens), P46063; RECQ1 DNA unwinding, red fluorescence kinetic read; Potency, µM (doses to about 57.3 µM), inactives show at the highest dose activity, negative = inhibition, actives largely listed as inhibitors; hit rate 0.54% among 240,000;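 also: plate controls were vehicle for no effect and no enzyme for full effect; nearly all actives have a fitted effect of over 30% in size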
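RECQ1T1 50 nM; forked duplex (20 bp + 30-nt ss tails) 200 nM, ATP 2 mM final; pH 8.0, 2 mM MgCl2, 2.5 ug/ml poly(dI-dC); 15 min compound preincubation; discontinuous kinetic read over 2 h at RT.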
BLM inh – qHTS Assay for Inhibitors of Bloom's syndrome helicase (BLM). recombinant BLM DNA unwinding, fluorescence dequenching. Potency, µM (top dose mostly 56.1 µM), for inactives: top-dose activity change, negative = inhibition, most hits filed as inhibitors. RecQ-like DNA helicase BLM (Homo sapiens), P54132. hit rate 0.2% among 350,000;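 also: plate controls were vehicle for no effect and no enzyme for full effect; nearly all actives have a fitted effect of over 35% in size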
Starred values were filed as active, the others as inactive; ! = not confirmed by another sample; [ ] = another dose, or the depositor's remark. Unless noted, calls follow the shape of the dose curve; as a rule, active = well fitted curve in the direction sought with a large enough effect; inconclusive = small, poorly fitted or top-dose-only effect, or another doubt; inactive = no such curve, though single readings can be large; an effect the other way counts as inactive or inconclusive. Unless noted, % is scaled to controls: 0 for no effect and ±100 for the full control effect; potency is read from the fitted curve at half-maximal effect.

Screening COCCCNC(=O)CCCn1c(=O)c2ccccc2n(CC(=O)Nc2c(C)cccc2C)c1=O returned KDM4E inh -10.9%, L3MBTL1 block -0.4%, APEX1 inh -1.5%, RECQ1 helicase -17.0% and BLM inh -0.5%.
Screening COc1cc(NC(=O)c2cnc(N)s2)cc(C(=O)Nc2cccc(C(F)(F)F)c2)c1 returned KDM4E inh 20µM*, APEX1 inh -5.2%, RECQ1 helicase inactive and BLM inh -13.2%.
Screening CN(CC(=O)Nc1cccc(F)c1)C(=O)c1cccc(-n2cccc2)c1 returned L3MBTL1 block 7.08µM* and APEX1 inh 3.36µM*.
O=c1c(O)c(-c2ccc(O)c(O)c2)oc2ccccc12 was read as KDM4E inh 10µM*, APEX1 inh inconclusive, RECQ1 helicase 2.24µM* and BLM inh -9.2%.
CC12C=C(/C=C/C=C/c3ccco3)C(C)(C1)C(/C=C/c1ccco1)CC2=O (centres undefined) was read as APEX1 inh inconclusive, RECQ1 helicase 1.41µM* and BLM inh -2.8%[12.4 µM].
`CC(=O)Nc1ccc2nc3ccccc3nc2c1` gave KDM4E inh 14.1µM*, L3MBTL1 block -2.4%, APEX1 inh 2.6%, RECQ1 helicase 16.0% and BLM inh -4.1%.
COC(=O)c1sc(-c2cccs2)cc1NC(=O)/C=C/C(=O)O was read as KDM4E inh inconclusive, APEX1 inh -3.2%, RECQ1 helicase -6.6% and BLM inh 15.8µM*.
`Cc1cc(=O)n2[nH]c(-c3ccc(F)cc3)cc2n1` gave KDM4E inh inconclusive, L3MBTL1 block -2.8%, APEX1 inh -10.2%, RECQ1 helicase inactive and BLM inh 3.0%.
Screening O=C1c2cccc3cccc(c23)C(=O)N1CC1CCN(CC(O)COCc2ccc3c(c2)OCO3)CC1 (centres undefined) returned KDM4E inh inconclusive, L3MBTL1 block 3.98µM*, APEX1 inh 9.3%, RECQ1 helicase 9.1% and BLM inh 123.5%.
CC1=CC(=O)c2c(O)ccc(O)c2C1=O was read as KDM4E inh inconclusive, L3MBTL1 block 0.794µM*, APEX1 inh 2µM*, RECQ1 helicase 3.55µM* and BLM inh 17.8µM*.
For COc1ccc(Cl)cc1N1C(=O)CC(N2CCc3ccccc32)C1=O (centres undefined) the results were KDM4E inh -9.4%, APEX1 inh -2.9%, RECQ1 helicase -16.2% and BLM inh -2.2%.
Screening CCCCCCNC(=O)N[C@H](C(=O)NCCC[C@H]1CN2C(=NC[C@H]2C)N1CCC(c1ccccc1)c1ccccc1)C(C)O (some centres undefined) returned KDM4E inh 20µM*, APEX1 inh inconclusive, RECQ1 helicase inactive and BLM inh 0.7%.
`Cn1c(C(=O)N[C@@H](Cc2ccccc2)C(=O)NCCC(=O)O)cc2cc(Cl)ccc21` gave APEX1 inh 19.9% and BLM inh -3.7%.
For O=c1c(O)c(-c2ccc(O)c(O)c2)oc2c(OC[C@@H]3O[C@@H](O)[C@@H](O)[C@H](O)[C@H]3O)c(O)cc(O)c12 the results were KDM4E inh 5.01µM*, APEX1 inh 2.51µM*, RECQ1 helicase -12.0% and BLM inh 0.9%.
Screening O=C(O)Cc1ccc(C(=O)c2ccccc2)s1 returned KDM4E inh -9.7%, APEX1 inh 3.0%, RECQ1 helicase -8.9% and BLM inh -7.0%.
O=C1c2c(O)ccc([N+](=O)[O-])c2C(=O)c2c([N+](=O)[O-])ccc(O)c21 was read as APEX1 inh inconclusive and RECQ1 helicase -29.3%.
`Cc1ccccc1-n1c(SCC(=O)c2cc(C)n(C)c2C)nnc1-c1cccnc1` gave KDM4E inh -6.7%, APEX1 inh 2.9%, RECQ1 helicase -13.1% and BLM inh -9.1%.
C=CCn1c(SCC(=O)N2CCOCC2)nc2scc(-c3ccco3)c2c1=O was read as KDM4E inh -11.7%, L3MBTL1 block inconclusive, APEX1 inh -15.0%, RECQ1 helicase -28.5% and BLM inh 17.8µM*.
Cc1cc(C)c(S(=O)(=O)/N=C2/C=C(SCC(=O)O)C(=O)c3ccccc32)cc1C was read as KDM4E inh inconclusive, APEX1 inh inconclusive, RECQ1 helicase inconclusive and BLM inh 31.6µM*.
For c1nnc2c3c4c(sc3ncn12)CCCC4 the results were KDM4E inh -5.1%, L3MBTL1 block 4.1%, APEX1 inh -3.9%, RECQ1 helicase -0.8% and BLM inh 0.2%.
For Oc1c(C(c2ccc(F)cc2)N2CCOCC2)sc2nc(-c3ccco3)nn12 (centres undefined) the results were BLM inh -2.6%.
Screening CCOC(=O)C1=C(CSc2nc(-c3ccccc3)ccc2C#N)OC(N)=C(C#N)C1c1ccccc1 (centres undefined) returned KDM4E inh 2.1%, APEX1 inh -1.7%, RECQ1 helicase 22.4µM* and BLM inh -16.7%.
`O=c1cc(-c2cccc(O)c2O)oc2ccccc12` gave KDM4E inh 7.08µM*, APEX1 inh -5.5%, RECQ1 helicase 6.31µM* and BLM inh 0.1%.
c1nc(NC2CCCCC2)c2[nH]cnc2n1 was read as KDM4E inh 11.1%, L3MBTL1 block -4.1%, APEX1 inh 2.1%, RECQ1 helicase -1.8% and BLM inh -0.2%.
`CCN1C(=O)C(CC(=O)Nc2ccc(OC)cc2)N(CCc2ccccc2)C1=S` (centres undefined) gave KDM4E inh -0.2%, L3MBTL1 block -2.9%, APEX1 inh 3.7%, RECQ1 helicase -5.3% and BLM inh -12.2%.
Cc1[nH]c2ccc(C(C)C)cc2c1CC(=O)O was read as KDM4E inh inconclusive, APEX1 inh 15.3%, RECQ1 helicase -13.8% and BLM inh -4.8%.
`COc1c(O)cc(O)cc1O` gave KDM4E inh -18.3%, APEX1 inh 15.8µM*, RECQ1 helicase 3.6% and BLM inh -10.0%.
